Assay results published in PubChem BioAssay (NCI).
This is part of a sample that, as a whole, favours compounds with a hit. Of some 79,000 tested, about 15% had one in any assay. Cut-off read from the data, not from the text of the source: active = growth inhibition above about 70%; inactive = the rest.

Experiments:
[1] = NCI Yeast Anticancer Drug Screen. Data for the rad50 strain (AID 155);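 note: 0% = growth of vehicle-only cultures of the same strain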; settings: S. cerevisiae rad50 strain growth inhibition; at 50.0 µM; hits give high values
Outline: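 Yeast carrying a defined DNA repair defect were exposed to test compounds, and growth was compared with vehicle-treated controls to give percent inhibition.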

[2] = NCI Yeast Anticancer Drug Screen. Data for the mec2-1 strain (AID 157); settings: S. cerevisiae mec2-1 strain, at 50.0 µM, hits give high values
Outline: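 Vehicle-treated cultures served as reference for growth inhibition of compound-exposed mec2-1 yeast.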

[3] = NCI Yeast Anticancer Drug Screen. Data for the sgs1 mgt1 strain (AID 161);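 note: 0% = growth of cultures given vehicle only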; settings: S. cerevisiae sgs1 mgt1 strain, at 50.0 µM, hits give high values
Outline: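 Read-out: growth inhibition vs vehicle controls. Cells: mutant yeast strain deficient in DNA damage repair.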

[4] = NCI Yeast Anticancer Drug Screen. Data for the cln2 rad14 strain (AID 165);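 note: 0% = growth equal to vehicle treated cultures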; settings: S. cerevisiae cln2 rad14 strain, at 50.0 µM, hits give high values
Outline: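 Each compound was tested on cln2 rad14 yeast. Inhibition of growth was calculated against vehicle-exposed controls.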

[5] = NCI Yeast Anticancer Drug Screen. Data for the bub3 strain (AID 167); settings: S. cerevisiae bub3 mutant strain, at 50.0 µM, hits give high values
Outline: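 Compounds were applied to a genetically altered yeast strain carrying a cell-cycle control defect. Growth inhibition was scored against vehicle-treated controls.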

[6] = NCI Yeast Anticancer Drug Screen. Data for the mlh1 rad18 strain (AID 175); settings: S. cerevisiae mlh1 rad18 strain growth inhibition; at 50.0 µM; hits give high values
Outline: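 Vehicle-treated cultures served as the reference for growth inhibition in a yeast strain carrying DNA damage repair alterations exposed to each compound.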

Measured: growth inhibition

CC(C)N(CC(=O)O)CC(=O)O
inactive: [1] -0.95% | [2] -13.4% | [3] -21.1% | [4] -5% | [5] -22.9% | [6] -16.4%

O=C(NCc1ccccc1)NC(c1ccccc1)(c1ccccc1)c1ccccc1
inactive: [1] 28.9% | [2] 14.2% | [3] 34.6% | [4] 11.8% | [5] -4.25% | [6] 30.9%

Nc1cccc2ccc(Cl)nc12
inactive: [1] 37.9% | [2] 19.4% | [3] 14.2% | [4] 9.7% | [5] 16.3% | [6] -5%

Cc1ccc(S(=O)(=O)C(c2ccccc2)C(Br)C(=O)c2ccccc2)cc1 (stereo not given)
inactive: [1] -0.25% | [2] 0.35% | [3] 18.2% | [4] 7.3% | [5] 1.55% | [6] -8.4%

O=C(NNc1c(F)c(F)c(C(F)(F)F)c(F)c1F)c1ccccc1
inactive: [1] 3.55% | [2] -19.1% | [3] -10.9% | [4] -64.3% | [5] -14.8% | [6] -19.1%

O=[N+]([O-])c1ccc(Oc2ccc3ccccc3c2)c([N+](=O)[O-])c1
inactive: [1] -1.4% | [2] -17.9% | [3] 1.8% | [4] -56.5% | [5] -9.75% | [6] -14.3%

COC(=O)C(/C(=N\NC(N)=S)C(=O)Nc1ccccc1[N+](=O)[O-])c1cnc2ccccc2n1 (stereo not given)
inactive: [1] 5% | [2] -14.7% | [3] -8.55% | [4] 2.1% | [5] -19.1% | [6] -18.7%

Brc1ccc(Nc2ccc(Br)cc2Br)c(Br)c1
inactive: [1] 28.2% | [2] 23.1% | [3] 16.6% | [4] 11.6% | [5] 3.8% | [6] 10.2%

O=[S@@]1Nc2cc(Cl)c(Cl)cc2S1
inactive: [1] 9.6% | [2] -2% | [3] -6.6% | [4] 3.45% | [5] -0.05% | [6] 14.1%

Cc1nc(N)nc(-c2ccccc2)c1N=Nc1cc(Cl)cc(Cl)c1
inactive: [1] 5.95% | [2] -8.3% | [3] -3.65% | [4] -6.45% | [5] -5.15% | [6] 7.45%

N#CNS(=O)(=O)c1ccccc1
inactive: [1] 8.3% | [2] -5.6% | [3] 22.6% | [4] 14% | [5] 12.2% | [6] 17.6%

CC(CC(=O)Nc1ccccc1)C(=O)O (stereo not given)
inactive: [1] 7.85% | [2] -7.1% | [3] -10.8% | [4] -26.4% | [5] 5.55% | [6] 2.55%

C=CCOC(=O)CCC(=O)OCC=C
inactive: [1] 3.45% | [2] 6.2% | [3] -4.65% | [4] -15.4% | [5] 5.8% | [6] -4.35%

S=c1[nH]ncn2nc3ccccc3c12
inactive: [1] 0.15% | [2] 2.5% | [3] -2.25% | [4] -45.5% | [5] -3.85% | [6] 1.7%

O=c1cc(-c2ccccc2)c2cc3c(=O)ccoc3cc2o1
inactive: [1] 12.8% | [2] 27.1% | [3] 12% | [4] 14.9% | [5] -1.55% | [6] 0.95%

O=c1cc(-c2ccccc2)nc(/C=C(\O)c2ccncc2)n1-c1ccccc1
inactive: [1] -4.25% | [2] -18.9% | [3] 0.4% | [4] 10.1% | [5] 15.5% | [6] -8.15%

CCC(c1ccc(OCc2ccccc2)cc1)c1cc2c(cc1OCCO)OCO2 (stereo not given)
inactive: [1] 23.7% | [2] 57% | [3] -3% | [4] 0.9% | [5] 39.7% | [6] 57%

COC(=O)CCCCCNC(=O)NCCCCCC(=O)OC
inactive: [1] 4.6% | [2] -21% | [3] -1.2% | [4] 6.25% | [5] -11.4% | [6] 19.1%

CCCCCCCCCCCCCCCCCCNC(=O)N(C)Cc1ccccc1
inactive: [1] 17.5% | [2] 1.65% | [3] -0.65% | [4] -4.75% | [5] -1% | [6] -8.05%

CN1CC(C(N)=O)=CC(C(N)=O)C1 (stereo not given)
inactive: [1] -5.25% | [2] -9.2% | [3] -8.15% | [4] -0.6% | [5] 9.25% | [6] 7.5%
